Tau fluor counter: Counterscreen qHTS for Inhibitors of Tau Fibril Formation, Fluorescence Polarization. tau K18 P301L Alexa594 fluorescence, heparin fibrillization. Potency, µM (series often up to 57.7 µM), for inactives: top-dose activity change, negative = decrease. 280,000 tested, 0.93% active; further: potency means the concentration at half of the fitted maximal effect; nearly all actives have a fitted effect of over 55% in size
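Human tau K18 P301L (15 uM unlabeled, 0.24 uM Alexa 594-labeled) in 100 mM sodium acetate pH 7 with 20 uM heparin, 6 hr at 37 C. ThT 30 uM added, 1 hr ambient; Alexa 594 FP and total fluorescence read at 555/632 nm.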
Sfp inh: qHTS Assay for Inhibitors of Bacillus subtilis Sfp phosphopantetheinyl transferase (PPTase); Potency, µM, for the others: largest response in the series, negative = inhibition, most hits filed as inhibitors; 310,000 tested, 3.5% active; 4'-phosphopantetheinyl transferase ffp (Bacillus subtilis), Q9F4F7; Biochemical Sfp PPTase activity, qHTS;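 further: the enzyme is Sfp with the accession as filed and its product quenches rhodamine fluorescence; potency means the concentration at half of the fitted maximal effect; 0% = enzyme reaction without inhibitor and -100% = no enzyme wells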
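Compounds were incubated with enzyme (final 15 nM) for 15 min at room temperature before substrate addition started the reaction. Fluorescence at 525 nm excitation, 598 nm emission was recorded immediately and after 30 minutes.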
Tau ThT inhib: qHTS for Inhibitors of Tau Fibril Formation, Thioflavin T Binding | Microtubule-associated protein tau (Homo sapiens), P10636 | recombinant tau K18 P301L (four-repeat tau fragment), heparin-induced fibrillization, ThT fluorescence | Potency, µM (titrated, usually from 57.4 µM), without a hit: at the highest dose activity, negative = inhibition, hits mostly inhibitors | 270,000 tested, 2.1% active; further: potency means the concentration at half of the fitted maximal effect; nearly all actives have a fitted effect of over 55% in size
Target sequence (P10636 561-689 P618L limits assumed): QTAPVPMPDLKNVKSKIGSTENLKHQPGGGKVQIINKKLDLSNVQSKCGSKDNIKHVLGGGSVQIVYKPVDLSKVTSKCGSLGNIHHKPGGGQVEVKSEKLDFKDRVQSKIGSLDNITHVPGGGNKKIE
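Heparin-induced (20 uM) aggregation of recombinant human K18 P301L tau, 15 uM unlabeled with 0.24 uM labeled, pH 7 acetate buffer, 6 hr at 37 C with compound. Fibrils quantified by 30 uM ThT fluorescence after 1 hr ambient incubation.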
Tau fibril FP: qHTS for Inhibitors of Tau Fibril Formation, Fluorescence Polarization. Microtubule-associated protein tau (Homo sapiens), P10636. 280,000 tested, 0.39% active. Potency, µM (series often up to 57.7 µM), for the others: at the highest dose activity, negative = inhibition, most hits filed as inhibitors. K18 P301L tau heparin fibrillization, Alexa594 FP, 6 h; further: potency means the concentration at half of the fitted maximal effect; nearly all actives have a fitted effect of over 55% in size
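Recombinant K18 P301L […], labeled with Alexa 594 at 0.24 uM over 15 uM unlabeled; heparin inducer 20 uM final; 37 C, 6 hr; FP endpoint.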
Coupling enz: qHTS Assay for Inhibitors of Fructose-1,6-bisphosphate Aldolase from Giardia Lamblia: Coupling assay counterscreen; activity change, negative = inhibition, % at 58.2 µM, hits read low; coupling enzyme system counterscreen, AmpLite Red fluorescence; 290,000 tested, 0.67% active; in the data active means activity change below about -30%
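First, compound is pin-transferred into glyceraldehyde-3-phosphate coupling-enzyme reagent at 57.5 uM final and held 10 min at RT. Next, substrate, coupling system and AmpLite Red are added. After 20 min RT, fluorescence (525/598 nm) is read.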
* hit, by the source's call; ? = inconclusive; · = no result shown; [ ] = another dose, or the depositor's remark. The list is not random: actives were taken first. Their share in the collection is about 5.2%. Unless noted, the call rests on the fitted dose curve; in most records, active means well fitted curve in the direction sought with a large enough effect; inconclusive means small, poorly fitted or top-dose-only effect, or another doubt; inactive means no such curve, though single readings can be large; an effect the other way counts as inactive or inconclusive. Unless noted, on the % scale 0 is the no-effect control and ±100 the full control effect.

SMILES | Tau fluor counter | Sfp inh | Tau ThT inhib | Tau fibril FP | Coupling enz
COc1ccc(/C=N/NC(=S)Nc2ccccc2[N+](=O)[O-])cc1O | 16µM*[quencher] | -6% | 4.5µM* | -5% | -1
Cc1nn(-c2ccccc2)c(-n2cccc2)c1C(=O)N1CCN(c2ccccc2)CC1 | 1% | · | -9% | -2% | ·
Oc1ccc(Cl)cc1N=Cc1sc2ccccc2c1Cl | -12% | -21% | -18% | -6% | -1
O=C(O)c1cc(S(=O)(=O)N2CCOCC2)ccc1N1CCCCC1 | -6% | 26% | -4% | 2% | 3
O=C(Nc1ccc(OC(F)(F)F)cc1)C(Cc1ccccc1)NS(=O)(=O)c1cccc2nsnc12 (stereo not drawn) | ? | · | 5% | 16µM* | ·
CCCC(=O)N1CCN(c2ccc(NC(=O)c3sc4ccccc4c3Cl)cc2)CC1 | -20% | ? | 2.2µM* | ? | 1
CC(=O)Nc1ccc(S(=O)(=O)Nc2cccc3cccnc23)cc1 | · | -7% | · | · | -4
COC(=O)C1=C(C)NC(=O)NC1c1ccc(-c2ccc(Cl)cc2)o1 (stereo not drawn) | -7% | -7% | -6% | -10% | 9
CN1CCN(c2ncc3nc(-c4cc(F)cc(F)c4)c(=O)n(CCC#N)c3n2)CC1 | · | -29% | · | · | 4
COc1ccccc1Nc1ccc(C(=O)NCc2cccs2)cn1 | -6% | 20% | -2% | -3%[2.34 µM] | 18
Cc1ccccc1OCC(=O)N(Cc1ccc(C(C)C)cc1)C1CCS(=O)(=O)C1 (stereo not drawn) | -12% | · | -11% | -1% | ·
COc1cnc(-c2ccccn2)nc1N(C)C | -2% | 16µM* | ? | -11% | -10
COC(=O)c1ccccc1NC1CC(=O)N(c2c(C)cccc2C)C1=O (stereo not drawn) | -14% | 28µM* | -15% | 4% | -2
CCOc1ccccc1NC(=O)c1ccc2c(c1)CCN2S(C)(=O)=O | -16% | · | -5% | -8% | ·
Nc1nc(Nc2ccccc2)nc(NCc2ccccc2)c1[N+](=O)[O-] | ? | -16% | ? | ? | -1
COc1ccc(N2C(=O)C(Cl)=C(Oc3cccc(OC)c3)C2=O)cc1 | -19% | 8.9µM* | 14µM* | 22µM* | 1
Cc1ccccc1C(=O)Nc1nnc(S(=O)(=O)N2CCCCCC2)s1 | -29% | 21% | 14µM* | -6% | 2
Fc1ccc2nc(Nc3nc4c(F)cc(F)cc4s3)sc2c1 | ? | -14% | ? | -17% | 0
Cc1ccc2[nH]c(=O)c(C(c3nnnn3CC3CCCO3)N3CCCc4ccccc43)cc2c1 (stereo not drawn) | -20% | 45µM* | ? | 5% | -14
Cc1cccc(NC(=S)NNC(=S)NCc2ccccc2)c1 | -20% | 79µM* | -17% | 1% | 1
COc1ccccc1-c1nc(SCC(=O)Nc2ccc(C)c(C)c2)n[nH]1 | -27% | · | -6% | -15% | ·
Cc1ccc(NC(=S)Nc2cccnc2)c(S(=O)(=O)N2CCCCC2)c1 | ? | -29% | 11% | 32µM* | 0
COc1cccc(Nc2ncc3nc(C)c(=O)n(C)c3n2)c1 | · | 12% | · | · | 5
CCOC(=O)c1c(C)n(C)c2cc([N+](=O)[O-])c(O)c([N+](=O)[O-])c12 | -22% | 10% | 8.9µM* | -7% | 1
CCOC(=O)CSC1=NC(=O)/C(=C/c2ccc(Br)cc2)S1 | -20% | 56µM* | ? | -14% | 10
